Assay outcomes deposited in PubChem BioAssay by several laboratories.
RTF Ca sens inh – cardiac RTF calcium sensitivity inhibitors, primary screen, biochemical, IANBD-TnC fluorescence, EC70 calcium. Troponin I, cardiac muscle (Homo sapiens) + Troponin T, cardiac muscle (Homo sapiens) + …. IANBD-labeled cardiac RTF, Ca2+ fluorescence. inhibition, % at 7.15 µM. 0.12% of 340,000 active. AID 493244, 2011;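 active means inhibition above the mean inhibition of all tested compounds plus 3 SD, cut at about 17% in these data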;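 further: assay run at fixed EC70 calcium of 1.6 mM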
RTF Ca sens act – cardiac RTF calcium sensitivity activators, primary screen, biochemical, IANBD-TnC fluorescence, EC20 calcium; IANBD-labeled TnC RTF fluorescence at EC20 calcium; 0% EC20 calcium, 100% full calcium; Troponin I, cardiac muscle (Homo sapiens) + Troponin T, cardiac muscle (Homo sapiens) + …; activation, % at 7.2 µM; 0.24% of 340,000 active;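 active means activation above the mean over all tested compounds plus 3 SD, cut at about 30% in these data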;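 further: rise in fluorescence read as greater calcium sensitivity of cardiac thin filaments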
C-LANA FP – inhibitors of KSHV C-LANA binding to DNA, primary screen, biochemical, fluorescence polarization, FAM-LBS DNA, MBP-C-LANA, single point; 0.078% of 340,000 active; inhibition, % at 9 µM; Kaposi's sarcoma herpesvirus LANA C-terminal domain (residues 932-1162) DNA binding; AID 504423, 2011;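 active means highest replicate inhibition at or above 60% at 9 µM, even if other replicates fall short; inactive means all replicates below 60% inhibition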;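 further: 0% = neutral control wells and 100% = 4 µM acridine orange control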
Keap1-Nrf2 PPI – Keap1-Nrf2 protein-protein interaction inhibitors, primary screen, biochemical, fluorescence polarization, single point; Kelch-like ECH-associated protein 1 (Homo sapiens), Q14145; Keap1 Kelch-Nrf2 peptide fluorescence polarization, 1536-well; inhibition, % at 9.4 µM; 0.15% of 340,000 active; in the data active means inhibition above about 12%;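 further: human Keap1 Kelch domain with fluorescein labeled Nrf2 9mer peptide probe; 0% = neutral control wells and 100% = peptide positive control; higher means more block of Keap1 binding to Nrf2 peptide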
Target sequence (Q14145 whole entry, looked up, the tested form may be a part): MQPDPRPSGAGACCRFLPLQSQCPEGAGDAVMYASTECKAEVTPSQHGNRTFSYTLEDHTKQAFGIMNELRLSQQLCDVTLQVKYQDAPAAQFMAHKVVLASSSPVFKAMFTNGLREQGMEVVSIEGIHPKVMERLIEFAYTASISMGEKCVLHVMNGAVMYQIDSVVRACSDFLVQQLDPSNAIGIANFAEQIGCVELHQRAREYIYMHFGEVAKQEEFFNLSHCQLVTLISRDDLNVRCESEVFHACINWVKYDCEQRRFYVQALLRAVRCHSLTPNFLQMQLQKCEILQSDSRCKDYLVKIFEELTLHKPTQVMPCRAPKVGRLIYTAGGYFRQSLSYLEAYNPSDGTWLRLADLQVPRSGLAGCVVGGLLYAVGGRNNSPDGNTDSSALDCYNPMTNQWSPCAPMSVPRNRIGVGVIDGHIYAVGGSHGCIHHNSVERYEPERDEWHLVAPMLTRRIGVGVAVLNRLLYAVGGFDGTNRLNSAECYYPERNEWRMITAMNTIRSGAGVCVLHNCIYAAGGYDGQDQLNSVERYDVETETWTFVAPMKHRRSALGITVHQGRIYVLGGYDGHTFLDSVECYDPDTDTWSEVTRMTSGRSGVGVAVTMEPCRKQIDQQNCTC
E coli Lon inh – inhibitors of E. coli Lon protease, primary screen, biochemical, fluorescence polarization. P0A9M0. inhibition, % at 7.94 µM. purified E. coli Lon protease. 0.42% of 360,000 active. AID 602123, 2011; in the data active means inhibition above about 13%, passing the limit was not always enough;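 further: 0% = enzyme with probe and DMSO and 100% = no enzyme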
E coli Lon conf – E. coli Lon protease inhibitor retest, confirmation, biochemical, fluorescence polarization; shares compounds with E coli Lon inh; purified E. coli Lon; inhibition, % at 7.94 µM; 31% of 1,400 active; AID 602230, 2012; in the data active means inhibition above about 16%;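 further: 0% = enzyme with probe and DMSO and 100% = no enzyme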
Numbers without * were called inactive; . = not tested or not shown; + = active, no number. Shown are actives, neighbours in structure and some others; about 0.82% of the full set was active somewhere.

SMILES	RTF Ca sens inh	RTF Ca sens act	C-LANA FP	Keap1-Nrf2 PPI	E coli Lon inh	E coli Lon conf
CCC1CC(C(=O)O)CC(=O)N1 (stereo unspecified)	.	.	.	.	2	.
C=CCOC(=O)C(C#N)c1nc2ccccc2nc1N1CCN(c2ccccc2OC)CC1 (stereo unspecified)	-5	-2	1	2	-10	.
CC(C)C[C@@H](CN1CCC[C@H]1CN1C(=O)C(=O)NC[C@@H]1Cc1ccccc1)N1C[C@H](Cc2ccc(O)cc2)N(CC2CCCCCC2)C(=O)C1=O	.	.	.	.	11*	13
Oc1ccc(N2Cc3ccccc3C2)cc1	-6	7	2	-2	37*	-11
COc1ccc(N2CCN(C(=O)C3CC(=O)N(c4ccc(C)cc4)C3)CC2)cc1 (stereo unspecified)	.	.	2	5	4	.
Cc1ccccc1-n1c(SCc2c(C)noc2C)nnc1-c1cccnc1	-42	22	3	-1	63*	45*
C=CCOc1ccc(CNCC2CCCO2)cc1 (stereo unspecified)	-18	0	-2	0	54*	5
Cc1cc(C(C)(C)C)oc1C(=O)N(CC(=O)NC1CCCC1)Cc1ccccc1Cl	-8	-12	0	-4	133*	3
Cc1cc(Br)ccc1OCC(=O)NNC(=O)c1cnccn1	6	1	1	2	71*	-7
C[C@@H]1CN([C@H](C)CO)S(=O)(=O)c2ccc(C#CC3CCCC3)cc2O[C@H]1CN(C)C(=O)Cc1ccccc1	.	.	.	.	1	.
COc1cc(N2CCCC2)c(OC)cc1/C=C(/C#N)c1ccc(F)cc1	-68	14	1	-3	-40	.
CC(=O)OC1CC(C)(C)N(OC(=O)c2ccccc2)C(C)(C)C1	-2	5	0	2	15*	6
CC1(c2nc3ccccc3[nH]2)CCCC2=Nc3ccccc3CN21 (stereo unspecified)	.	.	.	.	-6	.
Cc1cccc(S(=O)(=O)N2CN(Cc3ccco3)c3nc4ccccc4nc32)c1	-15	1	4	-7	59*	-13
C[C@@H]1CN([C@H](C)CO)C(=O)c2cc(-c3ccccc3)cnc2O[C@@H]1CN(C)C(=O)C1CCOCC1	.	.	.	.	0	.
N#Cc1ccc(CC(=O)c2ccccc2)[nH]c1=O	-3	-4	7	-1	25*	-98
N#Cc1c(SCC(=O)Nc2ccc(C(F)(F)F)cc2)sc2c(O)cc(=O)[nH]c12	-4	1	1	-4	-9	.
COc1ccc(C(O)c2ncc(-c3ccccc3Cl)[nH]2)cc1F (stereo unspecified)	.	.	.	.	-18	.
O=C(Oc1ccc2c(c1)OCC2=O)c1ccccc1	-3	1	1	0	19*	23*
COc1cc2c(C#N)c(N3CCc4ccccc4C3)nc(N)c2c(N)n1	-12	-2	1	-2	56*	-16
CC1(C)CC(=O)C(C=Nc2cccnc2)=C(O)C1	4	-1	-1	1	-3	.
COc1cc(/C=N/N2C(=O)CSC2=S)ccc1O	-26	-2	-4	-8	-22	.
Oc1ccc(/C=N/NC(=S)Nc2cccnc2)c(O)c1O	-4	3	12	-4	24*	27*
CCOC(=O)c1ccc(NC(=O)CSc2nnc(C)n2-c2ccccc2)cc1	-3	-1	-1	-5	14*	8
CCOc1ccc(N=Cc2ccc(N(C)C)cc2)c(O)c1	.	.	.	.	126*	78*
SMILES	RTF Ca sens inh	RTF Ca sens act	C-LANA FP	Keap1-Nrf2 PPI	E coli Lon inh	E coli Lon conf
CCOC(=O)c1cc(OC)c2cccc(CN3CCCC(C)(C(=O)NCCOC)C3)c2c1 (stereo unspecified)	.	.	.	.	-2	.
COC(=O)Cc1c(C)c2ccc(OC(=O)c3ccccc3)cc2oc1=O	-7	-4	1	-1	33*	28*
CC(=O)OCC(C)n1[nH]c2ccccc2c1=O (stereo unspecified)	.	.	.	.	-5	.
O=C(NC(c1ccc(F)cc1)c1ccc2ccccc2n1)C1CCN(CCOc2ccc(F)cc2)CC1 (stereo unspecified)	.	.	.	.	-4	.
Cc1ccc(NC(=S)NCc2ccc(Cl)cc2)c(C)c1	-3	-5	-1	-4	17*	-47
COc1ccc(-n2nnnc2SCC(=O)N(C)C2CCS(=O)(=O)C2)cc1 (stereo unspecified)	-4	-1	2	-7	-4	.
CCCCCc1c(CC)ncn1CCc1ccccc1OC	.	.	.	.	-7	.
O=C(N/N=C/c1ccc(-c2ccc(S(=O)(=O)Nc3ncccn3)cc2)o1)c1cc2ccccc2cc1O	15	-18	2	3	26*	30*
COC(=O)c1ccc(=O)n(Cc2ccc3c(c2)OCO3)c1	-5	-1	1	-1	21*	-7
COc1cccc(NC(=O)C(C)SCc2ccccc2)c1 (stereo unspecified)	1	3	-1	-2	-4	.
CCN(CC)C(=O)[C@H]1CC(CC(=O)NCCN2CCOCC2)C(=O)N2CCc3c([nH]c4ccc(OC)cc34)[C@]12C (stereo partly specified)	-4	-4	1	-3	-3	.
Cc1cc2nc(-c3ccccc3)c(Cc3ccccc3)n2c(C)c1Br	.	.	.	.	-6	.
CCOc1ccc(N=Cc2ccc([N+](=O)[O-])cc2)c(O)c1	.	.	.	.	43*	1
CCCc1ccc2oc(C(=O)NCCc3nc(C(=O)OCC)cs3)c(C)c2c1	-3	-3	0	4	-8	.
CC1(C)CC=C(NNC(=O)c2cccnc2)C(=O)C1	-9	4	7	2	21*	-8
CC1(C)CC(=O)C(C=Nc2cccnc2/N=C/C2=C(O)CC(C)(C)CC2=O)=C(O)C1	-22	-4	1	-6	52*	-3
COC(=O)c1ccc(-c2nc(CN3CCN(C(=O)c4ccco4)CC3)c(C)o2)cc1	.	.	.	.	15*	-2
CCN(CC)Cc1cc(O)c(CN(CC)CC)cc1O	-11	7	25	5	35*	30*
Oc1cccc(/C=N/c2c(-c3ccco3)nc3ccccn23)c1	-3	6	2	2	22*	19*
COc1ccccc1N(Cc1ccccc1)S(=O)(=O)c1cccc(C(=O)Nc2ncccc2C)c1	-11	4	-1	-3	-10	.
COc1ccc(CC(=O)N2CCN(c3cccc(C)c3C)CC2)cc1	1	-3	1	0	-4	.
COCCNC(=O)C[C@H]1C[C@H]2c3cc(NS(=O)(=O)c4ccc(F)cc4)ccc3O[C@H]2[C@H](CO)O1	.	.	.	.	-2	.
Cc1ccc(-n2c(C)cc(C(=O)Cn3nc(C(=O)O)c4ccccc4c3=O)c2C)cc1	-16	-5	-1	-7	51*	-4
